Here are results for 73 compounds from PubChem BioAssay AID588676 (Johns Hopkins Ion Channel Center, 2011).

Among all 310,000 compounds or so, about 3,900 (1.3%) were called active.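 How the source made its calls: active means calcium-response B-score plate-corrected more than 3 library SD below zero, starting fluorescence within 5 deviations, no agonist response on first addition; inactive means the rest.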 The sample as a whole holds a higher share of actives than the screen did.

Sequence of Mas-related G-protein coupled receptor member X1 (Homo sapiens) (Q96LB2 whole entry, looked up): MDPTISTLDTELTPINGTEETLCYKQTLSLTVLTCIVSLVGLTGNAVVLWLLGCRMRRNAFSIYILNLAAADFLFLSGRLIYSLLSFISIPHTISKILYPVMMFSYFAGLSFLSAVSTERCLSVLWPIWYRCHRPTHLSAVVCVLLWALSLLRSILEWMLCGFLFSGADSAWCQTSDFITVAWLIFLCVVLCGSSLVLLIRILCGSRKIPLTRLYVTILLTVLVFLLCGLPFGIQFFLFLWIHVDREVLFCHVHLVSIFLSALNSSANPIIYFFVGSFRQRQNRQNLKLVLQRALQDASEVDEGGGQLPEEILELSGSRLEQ

This test has as its target Mas-related G-protein coupled receptor member X1 (Homo sapiens) (UniProt Q96LB2). Nature of the test: antagonists of human MrgX1 receptor, primary screen, HEK293 cells, Fluo-4 calcium flux (AID 588676).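 On B-score: peak minus trough fluorescence over baseline after final BAM8-22 challenge near maximal dose.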 Conditions: Fluo-4, BAM8-22 antagonism, at 10 µM; active compounds read low.
As for `COc1ccc2[nH]c3nc(SCC(=O)NC4CC4)nnc3c2c1`, the B-score result is “inactive”.
In the case of `CCOc1ccc(NC(=O)CSc2nc3c(c(=O)n2-c2ccccc2OC)SCC3)cc1` it was “inactive”; in that of `CC(=O)c1cnn(-c2cc(Oc3ccc(F)cc3)ncn2)c1C`, “inactive”; in that of `O=C(Nc1cccnc1Cl)c1cc(-c2ccccc2O)on1`, “inactive”.
As to `CCCCCCCCC(=O)NCCOc1ccccc1`, the B-score result was “inactive”.
In the case of `CNC(=S)N1CCN(c2ccccn2)CC1` it was “inactive”; in that of `O=C1CCCc2c1nc(-c1cccc(Cl)c1)n2O`, -7.62 (active).
As for `COc1ccc(/C=C2\SC(=S)N(CCC(=O)Nc3ccccn3)C2=O)cc1OC`, the B-score result is “inactive”.
Consider `CCN(CC)c1ccc(C2C3CCCCC3(O)CCN2CC(=O)Nc2ccccc2)cc1` (stereo not drawn), for which the B-score was -5.44 (active).
In the case of `O=C(C1=C[C@H](C2CC2)C[C@H](OCc2ccc(CO)cc2)O1)N1CCN(Cc2ccccc2)CC1` it was “inactive”; in that of `CCCOc1ccc(NC(=O)CC2C(=O)N(C)C(=S)N2Cc2ccc3c(c2)OCO3)cc1` (stereo not drawn), “inactive”; in that of `Cc1cc2nc(-c3ccc(NC(=O)c4cccnc4)cc3)oc2cc1C`, “inactive”.
With `CCOC(=O)CC1C(=O)NCCN1c1nc2c(C)cccn2c(=O)c1/C=C1\SC(=S)N(C(C)CC)C1=O` (stereo not drawn), the B-score result was “inactive”.
With `CCN(CC)c1ccc(NC(=O)c2ccc(=O)[nH]c2)cc1S(=O)(=O)Nc1ccc(OC)cc1` the figure was -4.78 (active); with `CCn1c(SCC(=O)Nc2ccc(C)cc2)nc2nc3c(cc2c1=O)CCCC3`, “inactive”; with `O=S(=O)(CCc1nc2ccccc2o1)c1ccc(Cl)cc1`, “inactive”.
In the case of `C=CCNC(=O)c1sc(SC)cc1-c1ccc(Cl)cc1`, the B-score result was “inactive”.
With `O=C(COC(=O)c1ncc(Cl)c(Cl)c1Cl)NNC(=O)c1ccccc1` the figure was -4.63 (active); with `CCOC(=O)N1CCN(C(=O)c2cn(C)c3ccc(S(=O)(=O)N(CC)CC)cc3c2=O)CC1`, “inactive”; with `Cc1ccc2cc(/C=N/NC(=O)[C@@H]3CCCN3)c(Cl)nc2c1`, “inactive”.
On to `O=C(CN1CCN(c2ccc(Cl)cc2)CC1)N1CCCC1`, for which the B-score was -6.44 (active).
With `CCOc1ccc(C(CC(=O)O)n2cnnn2)cc1OC` (stereo not drawn) the entry was “inactive”; with `CCN(Cc1ccccc1)S(=O)(=O)c1cc(C(=O)O)ccc1OC`, “inactive”.
With `Cc1nnc(SCC(=O)N2CCOCC2)[nH]c1=O` the entry was “inactive”; with `CCOC(=O)c1ccc2[nH]c3c(c2c1)CCCC3NC=O` (stereo not drawn), “inactive”; with `CCN1CCN(c2cc3nc(C)n(Cc4ccccc4)c(=O)c3cc2NC(=O)c2ccccc2F)CC1`, “inactive”.
With `O=C(CCN1C(=O)C2C3C=CC(C3)C2C1=O)Oc1ccc2ccccc2c1` (stereo not drawn), the B-score result was “inactive”.
As for `CCOC(=O)Nc1ccc2c(c1)N(C(=O)CCN1CCN(CCO)CC1)c1ccccc1CC2`, the B-score is -9.01 (active).
In the case of `COc1cccc2cc(/C(C)=N/NC(=O)c3ccco3)oc12` it was “inactive”.
With `CC1(C)Cc2cccc(OCC(=O)NCc3ccccc3)c2O1` the entry was “inactive”.
`O=C(NC1CCCCC1)C1c2ccccc2C(=O)N1Cc1ccco1` (stereo not drawn): the B-score was -7.6 (active).
With `N=c1n(CCc2ccccc2)c2ccccc2n1Cc1ccccc1F` the entry was “inactive”; with `Cc1cc(NC(=O)[C@H](C)NC(=O)c2ccco2)ccc1Br`, “inactive”.
With `CCc1cc(=O)oc2cc(C)cc(OCC(=O)N3CCC[C@@H]3C(=O)O)c12` the figure was -7.63 (active); with `CN(C)C(=O)N=NC(=O)N(C)C`, “inactive”.
For `Cc1cc(=O)oc2cc(NC(=O)C3CC(=O)N(Cc4ccccc4)C3)ccc12` (stereo not drawn), the B-score was -7.83 (active).
With `CCC(C)(C)NC(=O)CN(C(=O)CCC(=O)Nc1nccs1)c1ccc2c(c1)OCO2` the entry was “inactive”; with `Cc1cc([N+](=O)[O-])ccc1NCc1cccc([N+](=O)[O-])c1`, “inactive”.
With `O=C(COC(=O)c1cnccn1)Nc1cccc2ccccc12` the entry was “inactive”; with `CN(CC(=O)NCCN1CCOCC1)S(=O)(=O)c1ccc(F)cc1`, “inactive”.
As for `CCN1CC=C2C(C#N)=C(N)C(C#N)(C#N)[C@H](c3ccoc3)[C@H]2C1`, the B-score entry is “inactive”.
As to `CC(=O)C1C(c2cccc(Oc3ccccc3)c2)NC(=O)NC1(O)C(F)(F)F` (stereo not drawn), the B-score entry is “inactive”.
With `O=C(CSc1nnnn1-c1ccccc1)NCc1ccco1` the entry was “inactive”; with `CCN(CC)CC(=O)Nc1nn(-c2ccccc2)nc1C(N)=O`, -7.03 (active); with `O=C(NCc1ccc2c(c1)OCO2)c1sccc1Br`, “inactive”.
In the case of `Clc1ccc(CSc2nnc3c(n2)[nH]c2ccccc23)cc1` it was “inactive”; in that of `CCCCc1nc2cc(C(=O)N3CCCCC3CCO)ccc2o1` (stereo not drawn), “inactive”; in that of `Cc1ccc(S(=O)(=O)N(C)c2nc3ccccc3n3c(C(C)C)nnc23)cc1`, “inactive”.
In the case of `COc1ccc(N2CCN(C(=O)CN3C(=O)COc4ccccc43)CC2)cc1` it was “inactive”; in that of `O=C1c2cccc3cccc(c23)C(=O)N1c1cccc(O)c1`, “inactive”.
On to `COc1ccc(CNC(=O)CSc2n[nH]c(N)n2)cc1OC`, for which the B-score entry was “inactive”.
With `COc1ccc(C(C#N)Nc2ccccc2C)cc1` (stereo not drawn) the entry was “inactive”; with `Cc1ccccc1S(=O)(=O)N1[C@@H](c2cccc(Cl)c2)C(C(=O)O)=CC[C@H]1c1ccc(Cl)cc1`, “inactive”; with `CCOc1cc(/C=N/NC(=O)c2cc(-c3ccccc3)nc3ccccc23)ccc1O`, “inactive”.
With `Cc1ccc(NC(=O)c2nc[nH]c2C(=O)N[C@@H](CCCCNC(=O)OC(C)(C)C)C(=O)OC(C)(C)C)cc1` the figure was -9.54 (active).
In the case of `O=C(CN1CCN(c2ccc(O)cc2)CC1)Nc1ccc(-c2ccccc2)cc1` it was “inactive”; in that of `NC(=O)c1ccccc1N=Cc1ccc2ccccc2c1`, “inactive”.
As to `Cc1cc(Cl)ccc1NC(=S)NCCCN1CCCC1=O`, the B-score entry was “inactive”.
On to `CC(=O)c1c(C)[nH]c(=S)c(C#N)c1-c1ccc(F)cc1`, for which the B-score result was “inactive”.
With `Cc1ccc2c(CSc3nncs3)cc(=O)oc2c1` the entry was “inactive”.
As to `COc1ccc(C2=NN(C(C)=O)C(c3ccccc3)C2)cc1` (stereo not drawn), the B-score entry was “inactive”.
As to `CN(C)C(CNC(=O)Cc1ccc([N+](=O)[O-])cc1)c1ccccc1` (stereo not drawn), the B-score result was “inactive”.
Take `C=CCNC(=O)c1cc(-c2ccccc2O)on1`: the B-score was -5.5 (active).
With `O=c1cc(CO)oc(C(Nc2cccc(C(F)(F)F)c2)c2ccccn2)c1O` (stereo not drawn) the entry was “inactive”.
With `COc1ccc(Cl)cc1NS(=O)(=O)c1cccc(C(=O)NC2CCC(O)CC2)c1` (stereo not drawn) the entry was “inactive”; with `O=C1CCC(C(=O)N2CCCCO2)CN1Cc1cccc(C(F)(F)F)c1` (stereo not drawn), “inactive”.
In the case of `CCn1ccnc1CN(C)C(=O)c1cc(COc2ccc(Cl)cc2OC)on1` it was “inactive”; in that of `COCCCNCC(=O)Nc1sc(C)c(C)c1C(=O)OC`, “inactive”.
Take `Cc1ccc(CCC(=O)Nc2ncc(Cc3cc(Cl)ccc3Cl)s2)o1`: the B-score result is “inactive”.
On to `COc1cc(C(=O)N(Cc2ccc(N(C)C)cc2)C2CCS(=O)(=O)C2)cc(OC)c1OC` (stereo not drawn), for which the B-score is -4.58 (active).
With `O=C(O)CN1c2cccc3cccc(c23)S1(=O)=O` the entry was “inactive”; with `CCC(C(=O)NC1CCCCC1)N(C(=O)c1snc(C(N)=O)c1N)c1ccc(OC)cc1OC` (stereo not drawn), “inactive”.
With `O=C(C1CCN(S(=O)(=O)c2cnc[nH]2)CC1)N1CCN(Cc2ccc3c(c2)OCO3)CC1` the figure was -6 (active).
